Measurements as given in PubChem BioAssay (NCI).
Compounds without any hit were thinned out: in the full panel of roughly 83,000, 20% have a hit.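 Method: cells in 96-well plates; compound added at one concentration; 48 h incubation; percent growth measured; values under 10 scored active.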 Active and inactive are the calls of the source.

Test system: HCT-15 colon
Experiment: NCI-60 one-dose screen, 48 h (100 = growth as untreated, 0 = no growth, -100 = all killed)
Conditions: 10 µM unless noted

Row | Compound | growth
1 | COc1cc2c(cc1[N+](=O)[O-])-c1ccc([N+](=O)[O-])cc1/C2=N\O | 87.4% (inactive)
2 | CS(=O)(=O)OCCN(CCOS(C)(=O)=O)c1ccc(/C=N/Nc2ccc([N+](=O)[O-])cc2[N+](=O)[O-])cc1 | 100% (inactive)
3 | COc1cc2c(cc1[N+](=O)[O-])-c1ccc([N+](=O)[O-])cc1/C2=N/NC(N)=S | 72.3% (inactive)
4 | CN(C)C(C(N)=O)c1ccc(Cl)cc1 (configuration not stated) | 108% (inactive)
5 | CC(C)(C)OC(=O)N1CCN(c2ccc(N)cc2)C(=O)C1 | 100% (inactive)
6 | CC(=O)OCC(=O)C1(O)C(C)CC2C3C=C(C)C4=Cc5c(cnn5-c5ccccc5)CC4(C)C3C(O)CC21C (configuration not stated) | -36.2% (active)
7 | Cc1ccc(C2C3CC4CCCCC4N3[C@@]3(C(=O)Nc4cc(Cl)ccc43)C2C(=O)c2nc3ccccc3[nH]2)cc1 (some centres not stated) | 21.5% (inactive)
8 | COc1ccc(-n2cc(-c3cc(OC)c(OC)c(OC)c3)n(C(C)=O)c2=O)cc1 | 94.9% (inactive)
9 | C=C(C)[C@@H]1CC[C@]2(C(=O)N3CCN(C)CC3)CC[C@]3(C)[C@H](CC[C@@H]4[C@@]5(C)CCC(=O)C(C)(C)[C@@H]5CC[C@]43C)[C@@H]12 | 61.7% (inactive)
10 | NC(=S)N/N=C(/c1ccccc1)c1ccccc1N | 84.7% (inactive)
11 | COc1ccc(C(=O)c2cc(C)c(OC)c(C)c2)c(OC)c1N(C(=O)C(Cl)Cl)C(=O)C(Cl)Cl | 7.03% (active)
12 | c1ccc(-c2nn(-c3ccccc3)[n+](-c3ccccc3-c3ccccc3)n2)cc1 | 101% (inactive)
13 | COc1ccc2c(c1)OC13Oc4cc(OC)ccc4C=C1CCCC3=C2 | 12.8% (inactive)
14 | CC(O)(CO)c1ccccc1 (configuration not stated) | 97.8% (inactive)
15 | O=C(Nc1nc(-c2ccccc2Cl)cs1)c1cc(-c2ccccc2)nc2ccc(Cl)cc12 | 11.9% (inactive)
16 | COC(=O)N[C@H]1CCc2cc(OC)c(OC)c(OC)c2-c2ccc(SC)c(=O)cc21 | 9.48% (active)
17 | CCCCCCN(C)Cc1ccc(OCCOc2ccc(CN(C)CCCCCC)cc2)cc1 | 5.57% (active)
18 | CCOC(=O)N1CCc2c(sc3nc4nc[nH]n4c(=O)c23)C1 | 102% (inactive)
19 | CCOC(=O)c1c(C)nc2c(c1N)C(=O)C(=O)N2Cc1ccc(C(F)(F)F)cc1 | 24.1% (inactive)
20 | CC(=O)c1cccc(NS(=O)(=O)c2cccc(C(=O)Nc3ccc(Br)cc3)c2)c1 | 62.8% [25 µM] (inactive)
21 | COc1ccccc1C(C[N+](=O)[O-])c1c(-c2ccccc2)[nH]c2cc(C)ccc12 (configuration not stated) | 44% (inactive)
22 | CC(C)Cc1ccc(C(C)C(=O)NCc2c[nH]c3ccc(Cl)cc23)cc1 (configuration not stated) | 91.2% (inactive)
23 | CCCC1C(C(=O)OCC)=C(N)Oc2cc(O)ccc21 (configuration not stated) | 96.7% (inactive)
24 | Cc1ccc(C(=O)Nc2ccccc2C(=O)N/N=C(\c2ccccc2)c2ccccn2)cc1 | 29.1% (inactive)

Test system: HT29 colon
Experiment: as above
Conditions: 10 µM unless noted

Row | Compound | growth
25 | N#C/C(=C\c1ccc(Br)cc1)n1nnc2cccc(F)c21 | 11.8% (inactive)
26 | COc1cc2oc(-c3cccc(C(=O)Nc4ccc(Cl)cc4)c3)cc(=O)c2c(OC)c1OC | 4.57% (active)
27 | CS(=O)(=O)c1ccc(-c2cc(-c3nnc(SCC(=O)Nc4ccc(C(=O)/C=C/c5ccc(Cl)cc5)cc4)n3-c3ccccc3)c3ccccc3n2)cc1 | 106% (inactive)
28 | COc1ccccc1OCC(=O)N1CCCCCC1 | 95.2% (inactive)
29 | NC(=O)c1cccc(-n2ccc3cc(NC(=O)Nc4cc(C(F)(F)F)cc(C(F)(F)F)c4)ccc32)n1 | 52.6% (inactive)
30 | COc1cc2nc(-c3ccc(C(F)(F)F)cc3)cc(OCCCN3CCCCC3)c2cc1OC | 15.8% (inactive)
31 | COc1ccc2c(Nc3ccc(NS(C)(=O)=O)cc3)c3ccccc3nc2c1 | -45.4% (active)
32 | C=CCn1c(SCC(=O)Nc2ccc(C(=O)/C=C/c3cc(OC)c(OC)c(OC)c3)cc2)nnc1-c1cc(-c2ccc(S(C)(=O)=O)cc2)nc2ccccc12 | 81.3% (inactive)
33 | CN(C)c1ccc(-c2c(C#N)c(N)n3nc(N)c(C#N)c3c2C#N)cc1 | 83.5% (inactive)
34 | CCCCCN1C=C/C(=C\C(=O)N(C)c2cccc3ccccc23)c2ccccc21 | 90% (inactive)
35 | CCCCCOc1ccc(/C=N/Nc2cc(C)nc3ccc(Br)cc23)cc1 | 4.52% (active)
36 | COc1cccc(C(Cc2ccccc2)Nc2ccccc2)c1OC (configuration not stated) | 73% (inactive)
37 | Cc1ccc(Nc2cc(=S)nc(N)[nH]2)cc1C | 94.3% (inactive)
38 | O=S(=O)(O)c1cc(O)c2c(N=Nc3ccc(Nc4ccccc4)c4c(S(=O)(=O)O)cccc34)cc(S(=O)(=O)O)cc2c1 | 107% (inactive)
39 | COc1cc2c(cc1[N+](=O)[O-])-c1ccc([N+](=O)[O-])cc1/C2=N\O | 75.3% (inactive)
40 | CS(=O)(=O)OCCN(CCOS(C)(=O)=O)c1ccc(/C=N/Nc2ccc([N+](=O)[O-])cc2[N+](=O)[O-])cc1 | 85.9% (inactive)
41 | COc1cc2c(cc1[N+](=O)[O-])-c1ccc([N+](=O)[O-])cc1/C2=N/NC(N)=S | 48.7% (inactive)
42 | CN(C)C(C(N)=O)c1ccc(Cl)cc1 (configuration not stated) | 104% (inactive)
43 | CC(C)(C)OC(=O)N1CCN(c2ccc(N)cc2)C(=O)C1 | 117% (inactive)

Row | Compound | growth
44 | CC(=O)OCC(=O)C1(O)C(C)CC2C3C=C(C)C4=Cc5c(cnn5-c5ccccc5)CC4(C)C3C(O)CC21C (configuration not stated) | -54.9% (active)
45 | Cc1ccc(C2C3CC4CCCCC4N3[C@@]3(C(=O)Nc4cc(Cl)ccc43)C2C(=O)c2nc3ccccc3[nH]2)cc1 (some centres not stated) | 19.5% (inactive)
46 | COc1ccc(-n2cc(-c3cc(OC)c(OC)c(OC)c3)n(C(C)=O)c2=O)cc1 | 108% (inactive)
47 | C=C(C)[C@@H]1CC[C@]2(C(=O)N3CCN(C)CC3)CC[C@]3(C)[C@H](CC[C@@H]4[C@@]5(C)CCC(=O)C(C)(C)[C@@H]5CC[C@]43C)[C@@H]12 | 39.2% (inactive)
48 | NC(=S)N/N=C(/c1ccccc1)c1ccccc1N | 54.8% (inactive)
49 | COc1ccc(C(=O)c2cc(C)c(OC)c(C)c2)c(OC)c1N(C(=O)C(Cl)Cl)C(=O)C(Cl)Cl | 1.22% (active)
50 | c1ccc(-c2nn(-c3ccccc3)[n+](-c3ccccc3-c3ccccc3)n2)cc1 | 5.29% (active)
51 | COc1ccc2c(c1)OC13Oc4cc(OC)ccc4C=C1CCCC3=C2 | 8.16% (active)
52 | CC(O)(CO)c1ccccc1 (configuration not stated) | 102% (inactive)
53 | O=C(Nc1nc(-c2ccccc2Cl)cs1)c1cc(-c2ccccc2)nc2ccc(Cl)cc12 | 85.3% (inactive)
54 | COC(=O)N[C@H]1CCc2cc(OC)c(OC)c(OC)c2-c2ccc(SC)c(=O)cc21 | 2.35% (active)
55 | CCCCCCN(C)Cc1ccc(OCCOc2ccc(CN(C)CCCCCC)cc2)cc1 | 1.29% (active)
56 | CCOC(=O)N1CCc2c(sc3nc4nc[nH]n4c(=O)c23)C1 | 100% (inactive)
57 | CCOC(=O)c1c(C)nc2c(c1N)C(=O)C(=O)N2Cc1ccc(C(F)(F)F)cc1 | 65.1% (inactive)
58 | CC(=O)c1cccc(NS(=O)(=O)c2cccc(C(=O)Nc3ccc(Br)cc3)c2)c1 | 78.4% [25 µM] (inactive)
59 | COc1ccccc1C(C[N+](=O)[O-])c1c(-c2ccccc2)[nH]c2cc(C)ccc12 (configuration not stated) | 35.8% (inactive)
60 | CC(C)Cc1ccc(C(C)C(=O)NCc2c[nH]c3ccc(Cl)cc23)cc1 (configuration not stated) | 111% (inactive)
61 | CCCC1C(C(=O)OCC)=C(N)Oc2cc(O)ccc21 (configuration not stated) | 97.8% (inactive)
62 | Cc1ccc(C(=O)Nc2ccccc2C(=O)N/N=C(\c2ccccc2)c2ccccn2)cc1 | 24.9% (inactive)
